Assay outcomes (PubChem BioAssay)
Only some compounds are listed: those with a hit (about 0.18% of all), similar ones and a draw of the others.
IDH1 R132H inh – human IDH1 R132H inhibition; AID 602179; IDH1-R132H enzyme, NADPH consumption, diaphorase/resazurin fluorescence; Potency, µM (series often up to 76.6 µM), for inactives: at the highest dose activity change, negative = inhibition, usual class: inhibitors; 0.093% of 390,000 active; O75874; also: potency is read from the fitted curve at half-maximal effect; % is scaled to controls: 0 for no effect and ±100 for the full control effect; nearly all actives have a fitted effect of over 65% in size
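IDH1-R132H (0.5 ug/mL) preincubated 30 min with compound, then NADPH (0.016 mM) and alpha-KG (2 mM) added; 80 min at RT, pH 7.5. Remaining NADPH coupled via diaphorase/resazurin to fluorescence (540/590 nm); concentration-response curves normalized to no-enzyme control.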
Anesthetic bind – candidate novel general anesthetic via apoferritin binding | apoferritin/1-aminoanthracene competitive binding, fluorescence | Potency, µM (highest dose often 77.5 µM), for the others: at the highest dose activity change, negative = displacement, hits mostly inhibitors | 0.074% of 350,000 active | AID 485281; also: potency is read from the fitted curve at half-maximal effect; % is scaled to controls: 0 for no effect and ±100 for the full control effect; nearly all actives have a fitted effect of over 20% in size
Target sequence (P02791 2-175 limits assumed): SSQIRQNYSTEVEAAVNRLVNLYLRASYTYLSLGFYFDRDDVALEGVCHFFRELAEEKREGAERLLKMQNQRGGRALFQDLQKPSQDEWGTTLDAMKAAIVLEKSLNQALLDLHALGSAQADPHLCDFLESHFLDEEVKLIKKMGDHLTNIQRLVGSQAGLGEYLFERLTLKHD
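Concentration-response curves derived by four-parameter Hill fitting of normalized fluorescence, where compounds displaced 1-AMA from 10 uM horse apoferritin following a brief 10 min room-temperature incubation; propofol titration acted as positive control.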
ERG-DNA inh – ERG Ets/DNA interaction inhibition; 0.028% of 370,000 active; AID 624246; fluorescence polarization, His-ERG Ets domain / labelled DNA; P11308; Potency, µM (top dose mostly 76.9 µM), inactives show at the highest dose FP activity, negative = inhibition, hits mostly inhibitors; active = well fitted inhibition curve with a large enough effect in the polarisation, with a control signal flat; inconclusive = small, poorly fitted or top-dose-only effect, or effect the other way, or a change in a side signal; inactive = no such curve, though single readings can be large or run the other way; the % refers to the polarisation;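 also: polarization taken with two DNA probes labelled with fluorescein and Texas red; potency is read from the fitted curve at half-maximal effect; % of control where 0% means no effect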
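His-tagged ERG Ets domain (1 uM in the protein solution; 300mM KCl, 50mM Tris-HCl, 1mM EDTA, 1mM DTT, pH 7.5) received compound, then a probe mix of 5 nM fluorescein-DNA and 100nM Texas-615-DNA. Fluorescence polarization was read for both dyes.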
TSG101-PTAP inh – blocks PTAP/TSG101 interaction to inhibit HIV-1 budding. Q99816. Fluorescence polarization, FITC-PTAP peptide / Tsg101 binding. Potency, µM (top dose mostly 115 µM), inactives show top-dose activity change, negative = inhibition, usual class: inhibitors. 340,000 tested, under 10 active. AID 493005; active = well fitted inhibition curve with a large enough effect in the main read-out, with a control signal flat, not every such curve was filed as active; inconclusive = small, poorly fitted or top-dose-only effect, or effect the other way, or a change in a side signal; inactive = no such curve, though single readings can be large or run the other way; also: potency is read from the fitted curve at half-maximal effect; % of control where 0% means no effect
Target sequence (Q99816 whole entry, looked up): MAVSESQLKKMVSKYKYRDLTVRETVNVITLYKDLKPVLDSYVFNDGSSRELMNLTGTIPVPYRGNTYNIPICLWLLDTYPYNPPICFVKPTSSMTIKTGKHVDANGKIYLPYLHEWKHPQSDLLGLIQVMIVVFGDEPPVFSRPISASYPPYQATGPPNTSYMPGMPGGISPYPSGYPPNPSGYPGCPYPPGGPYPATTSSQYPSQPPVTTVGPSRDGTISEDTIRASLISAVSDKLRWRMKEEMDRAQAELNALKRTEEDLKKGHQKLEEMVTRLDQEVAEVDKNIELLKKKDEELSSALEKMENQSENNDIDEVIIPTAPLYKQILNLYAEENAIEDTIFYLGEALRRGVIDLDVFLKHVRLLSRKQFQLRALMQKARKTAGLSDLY
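Fluorescence polarization binding of Tsg101 binding domain (10 uM final) to FITC-labeled PTAP peptide (50 nM final) in HEPES pH 7.5 buffer with NaCl, Tween 20, EDTA, TCEP. Compounds added before peptide; binding 20 min at RT.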
IDH1 autofl – counter-screen for mutant IDH1 inhibitors: fluorescence interference. shares compounds with IDH1 R132H inh. inhibition of signal, % at 51.2 µM. Resorufin detection reagent fluorescence interference, cell-free. 750 tested, under 10 active;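 also: 0% = wells with normal resorufin and full inhibition = wells lacking resorufin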
IDH1 WT – selectivity of mutant IDH1 inhibitors: human wild-type IDH1; shares compounds with IDH1 R132H inh; 9% of 750 active; Potency, µM (highest dose often 115 µM), without a hit: at the top dose activity change, negative = inhibition, usual class: inhibitors; WT IDH1 enzyme, NADPH diaphorase/resazurin fluorescence; AID 623995;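 also: potency is read from the fitted curve at half-maximal effect; 0% = full WT IDH1 enzyme control and full inhibition = no enzyme wells; nearly all actives have a fitted effect of over 55% in size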
IDH1 R132H conf – confirmation of human mutant IDH1 inhibitors; shares compounds with IDH1 R132H inh; IDH1 R132H enzyme, NADPH diaphorase/resazurin fluorescence; Potency, µM (highest dose often 76.6 µM), without a hit: at the top dose activity change, negative = inhibition, actives largely listed as inhibitors; 83% of 750 active; also: potency is read from the fitted curve at half-maximal effect; nearly all actives have a fitted effect of over 50% in size
Starred values were filed as active, the others as inactive; ? = inconclusive; nt = not tested or not shown. Unless noted, calls follow the shape of the dose curve; as a rule, active = well fitted curve in the direction sought with a large enough effect; inconclusive = small, poorly fitted or top-dose-only effect, or another doubt; inactive = no such curve, though single readings can be large; an effect the other way counts as inactive or inconclusive.

SMILES | IDH1 R132H inh | Anesthetic bind | ERG-DNA inh | TSG101-PTAP inh | IDH1 autofl | IDH1 WT | IDH1 R132H conf
N#CCC(=O)N/N=C/c1ccc(Cl)cc1 | 8% | -17% | 0% | -6% | nt | nt | nt
Cc1cc(C)n(-c2nc(N(c3ccccc3)c3ccccc3)nc(-n3nc(C)cc3C)n2)n1 | ? | 7% | -15% | -4% | -1 | 7% | 10µM*
CCOc1ccc(N2C(=O)c3[nH]nc(-c4ccccc4)c3C2c2ccc(O)c(OC)c2)cc1 (centres undefined) | ? | -15% | 2% | nt | 0 | 1% | 20µM*
O=C(NC1CCCCC1)C(c1ccc(Cl)cc1)N(C(=O)c1cnccn1)c1ccc2c(c1)OCO2 (centres undefined) | ? | -2% | nt | 0% | -7 | -11% | ?
Cc1cc(C)cc(N(C(=O)Cc2cccs2)C(C(=O)NC2CCCCC2)c2ccccn2)c1 (centres undefined) | ? | -14% | -12% | 1% | 3 | 10% | 14µM*
Cc1ccc(C(NC(=O)C(C)C)c2cc([N+](=O)[O-])c3cccnc3c2O)cc1 (centres undefined) | ? | 5% | -2% | 5% | 7 | ? | 28µM*
Cc1ccc(CSC2=Nc3ccccc3C3=NC(CCC(=O)NCCc4ccccc4)C(=O)N23)cc1 (centres undefined) | ? | ? | 1% | nt | 1 | 4% | -9%
Cc1cc(C)cc(N(CC(=O)NC2CCCCC2)C(=O)c2ccc(C)s2)c1 | ? | ? | nt | -2% | 3 | 2% | 20µM*
COC(CNC(=O)c1cc(C)nn1-c1ccccc1)OC | -3% | -4% | 1% | 1% | nt | nt | nt
COc1ccc(NS(=O)(=O)c2cccc(C(=O)NCC(c3ccc(OC)cc3)N3CCCC3)c2)cc1 (centres undefined) | -8% | nt | 0% | 0% | nt | nt | nt
O=C(NC1CCCC1)C(c1ccc(O)cc1)N(CC1CCCO1)C(=O)C1COc2ccccc2O1 (centres undefined) | 11% | -10% | nt | -6% | nt | nt | nt
O=C(OCC(=O)C12CC3CC(CC(C3)C1)C2)c1ccc(O)cc1 | 2% | nt | -3% | -1% | nt | nt | nt
O=C(NCCc1ccccc1F)C1CC(O)CN1C(=O)Nc1ccccc1 (centres undefined) | 5% | -3% | -6% | -1% | nt | nt | nt
COCc1ccc(-c2c(-c3ccsc3)oc(=O)c3cc(OC)c(OC)cc23)cc1 | 16µM* | nt | -5% | -10% | 6 | 1% | 10µM*
CCc1ccc(N(C(=O)Cc2cccs2)C(C(=O)NC2CCCCC2)c2cn(C)nc2C)cc1 (centres undefined) | 0% | -7% | -5% | 0% | nt | nt | nt
Cc1ccccc1N(C(=O)c1snc(C(N)=O)c1N)C(C(=O)NC1CCCC1)c1ccco1 (centres undefined) | ? | 4% | 0% | 5% | 2 | 13% | 40µM*
CC(=O)N1CCn2c3c(c4cc(C)ccc42)CCCC31 (centres undefined) | -1% | -9% | 3% | -7% | nt | nt | nt
CN1CC(c2ccccn2)C2(SC(=S)N(Cc3ccccc3)C2=O)C12C(=O)Nc1ccccc12 (centres undefined) | ? | -17% | -10% | nt | -2 | -2% | 20µM*
O=S(=O)(c1ccc(NC(=S)NN=Cc2ccccc2O)cc1)N1CCCCC1 | 46µM* | nt | -3% | 1% | 6 | 4% | 22µM*
COc1cccc(OC)c1OC(=O)C1CC(=O)N(c2ccc3c(c2)OCCO3)C1 (centres undefined) | -1% | nt | -10% | -5% | nt | nt | nt
Cc1cc(C)cc(NC(=S)NC(=O)C2CC2)c1 | 0% | -21% | 7% | -2% | nt | nt | nt
O=C(NC1CCCCC1)C(c1ccco1)N(C(=O)c1csnn1)c1cccc(Cl)c1 (centres undefined) | ? | ? | 4% | -2% | 0 | -2% | 28µM*
CCCCn1c(N)c(N(CC(C)C)C(=O)c2cnccn2)c(=O)[nH]c1=O | 3% | nt | 11% | -12% | nt | nt | nt
